The list is not random: actives were taken first. Their share in the collection is about 2.8%.
GLP1R ag: qHTS of GLP-1 Receptor Agonists. Glucagon-like peptide 1 receptor (Homo sapiens), P43220. HEK293 GLP-1R CRE-luciferase, luminescence, 4-6 h; cells express a hypersensitive GLP-1R form. Potency, µM (titrated, usually from 45.6 µM), for inactives: at the highest dose activation, usual class: activators. AID 624172, 2012. 380,000 compounds, 0.007% hits; note: % of control where 0% means no effect
Target sequence (P43220 whole entry, looked up): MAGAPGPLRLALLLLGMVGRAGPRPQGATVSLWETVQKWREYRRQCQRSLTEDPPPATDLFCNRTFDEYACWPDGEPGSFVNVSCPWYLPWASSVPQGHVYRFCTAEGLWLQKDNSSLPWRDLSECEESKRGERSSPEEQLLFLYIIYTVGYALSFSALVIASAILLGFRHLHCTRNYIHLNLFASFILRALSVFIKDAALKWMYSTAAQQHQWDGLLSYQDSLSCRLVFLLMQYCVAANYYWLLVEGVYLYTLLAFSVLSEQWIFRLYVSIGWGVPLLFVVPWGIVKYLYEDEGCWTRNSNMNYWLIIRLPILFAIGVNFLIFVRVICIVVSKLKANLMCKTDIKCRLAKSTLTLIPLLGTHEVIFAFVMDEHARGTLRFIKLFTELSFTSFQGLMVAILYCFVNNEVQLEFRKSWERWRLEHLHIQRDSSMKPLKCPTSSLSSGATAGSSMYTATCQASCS
Mito fusion yeast: qHTS Assay for Small Molecule Inhibitors of Mitochondrial Division or Activators of Mitochondrial Fusion; 320,000 compounds, 0.23% hits; AID 485298, 2010; S. cerevisiae fusion-defective mutant growth rescue, CellTiterGlo 48 h; Potency, µM (top dose mostly 46.1 µM), without a hit: top-dose growth rescue (activation), usual class: activators; note: % of control where 0% means no effect; nearly all actives have a fitted effect of over 45% in size
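Luminescent cell viability in 1536-well qHTS format served as the measure of rescued growth in ts fusion-mutant S. cerevisiae cultured on non-fermentable YPEG for 48 hours at 37C.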
HEK293 tox: qHTS of GLP-1 Receptor Inverse Agonists: Cytotox Screen | HEK293 cAMP-luciferase reporter cells, luminescence, 24 h | Potency, µM (highest dose often 38.3 µM), without a hit: at the top dose activity change, negative = inhibition, hits mostly inhibitors | 410,000 compounds, 0.13% hits | AID 624418, 2012;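 note: loss of luciferase light is scored as toxicity; % is set by controls: 0 for no effect and ±100 for the full control effect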
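Step one: seed cells (200 cells/uL, DMEM with 10% Nu serum, 1% pen-strep). Step two: 12-hour incubation at 37 deg C. Step three: pin 23 nL compound, incubate 24 hr. Step four: add luciferase reagent, read luminescence 12 min later.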
BRCA1 expr act: qHTS Assay to Identify Small Molecule Activators of BRCA1 Expression | 380,000 compounds, 1.1% hits | MCF7-BRCA1-FFLuc reporter, luminescence, 48 h; response scale: scaled: vehicle 0%, 10 µM genistein 100% | Potency, µM (series often up to 46.1 µM), inactives show at the top dose activation, most hits filed as activators; note: nearly all actives have a fitted effect of over 80% in size
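Quantitative HTS in MCF7 cells stably reporting BRCA1 expression via firefly luciferase. Compound treatment lasts 48 h at 37 °C in phenol-red free MEM. Activation is expressed relative to genistein at 10 microM and DMSO.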
GLP1R inv ag: qHTS of GLP-1 Receptor Inverse Agonists (Inhibition Mode). 410,000 compounds, 1.6% hits. HEK293 GLP-1R CRE-luciferase, luminescence, 24 h; GLP-1R form is constitutively active. Potency, µM (doses to about 38.3 µM), inactives show at the highest dose activity change, negative = inhibition, most hits filed as inhibitors. Glucagon-like peptide 1 receptor (Homo sapiens), P43220; note: % is set by controls: 0 for no effect and ±100 for the full control effect; nearly all actives have a fitted effect of over 55% in size
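qHTS in 1536-well format: reporter HEK293 cells expressing constitutive GLP-1R activity in DMEM + 10% Nu serum, 24 hr with compounds at 37 deg C, luminescence read after 12 min with detection reagent.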
Starred values were filed as active, the others as inactive; ? = inconclusive; . = not tested or not shown; [ ] = another dose, or the depositor's remark. Calls come from the whole dose curve; as a rule, active = well fitted curve in the direction sought with a large enough effect; inconclusive = small, poorly fitted or top-dose-only effect, or another doubt; inactive = no such curve, though single readings can be large; an effect the other way counts as inactive or inconclusive. Potency is the fitted concentration of half-maximal effect.

SMILES | GLP1R ag | Mito fusion yeast | HEK293 tox | BRCA1 expr act | GLP1R inv ag
CCN(CC(=O)NC(=O)NCc1ccco1)Cc1ccccc1 | 15.5% | 1.5% | -3.3% | -9.0% | -25.1%
O=C(CCCc1ccccc1)NCc1ccccc1Cl | -2.8% | 4.1% | 4.8% | 78.2% | ?
CCc1ccc(C(=O)NNC(=O)[C@H](C)NC(=O)c2ccco2)cc1 | 0.3% | . | -9.2% | 3.3% | 4.6%
CC(C)(C)c1ccccc1OCC(=O)Nc1ccccc1C(=O)NCc1cccnc1 | 21.1% | 15.8µM* | -21.8% | -52.0% | ?
Cc1cc(C(=O)NCCC(c2ccccc2)c2ccccc2)c(C)o1 | -0.1% | 12.2% | -1.4% | 17.5% | 8.91µM*
Cc1cnc(C(=O)OCC(=O)N(Cc2ccccc2)C(C)(C)C)cn1 | 0.5% | . | 0.8% | -21.2% | -4.2%
CCCCCNCC(=O)Nc1cccc(C(=O)Nc2cccc(C(F)(F)F)c2)c1 | 11.9% | -21.5% | ? | -76.0% | 6.31µM*
Cc1ccc(C)c(NC(=O)c2ccc3c(=O)n4c(nc3c2)CCC4)c1 | -7.7% | 2.1% | -32.4% | 4.47µM* | -6.5%
COc1ccc2c(c1)CCc1c(C(=O)N3CCOCC3)noc1-2 | -1.7% | 3.3% | -21.0% | 2.82µM* | ?
O=C(CNS(=O)(=O)/C=C/c1ccccc1)OCC(=O)N1CCC(Cc2ccccc2)CC1 | -1.7% | -0.6% | 10.1% | -9.9% | -11.2%
Oc1ccccc1CNCCCNCc1ccccc1O | -2.7% | -3.5% | ? | -23.2% | 8.91µM*
CCCCc1c(C)nn(-c2nnc3c4ccccc4n(CC)c3n2)c1C | -3.3% | -3.7% | 10µM* | -85.0% | 10µM*
CCC(C)Oc1cc(-c2ccnc(Nc3cccc(Cl)c3)n2)ccn1 (configuration not stated) | -10.0% | -14.4% | 8.0% | -73.7% | 11.2µM*
CCOC(=O)c1c(C(F)(F)C(F)(F)C(F)(F)C(F)(F)F)n[nH]c1C | -0.7% | 1.6% | ? | -31.8% | 10µM*
COc1ccc(-c2csc(C(C)(O)c3cccc(OC)c3)n2)cc1 (configuration not stated) | 3.6% | . | -0.5% | -19.4% | 10µM*
O=C(Cc1ccccc1)Nc1cccc(-c2nnc(-c3ccco3)o2)c1 | 2.6% | 1.5% | -3.9% | 16.3% | -21.9%
CCN(Cc1ccccc1)S(=O)(=O)c1ccc(C(=O)N(CCCN(C)C)c2nc3ccc(F)cc3s2)cc1 | -1.0% | -6.3% | ? | -3.2% | 5.62µM*
O=[N+]([O-])c1ccc2nc(-c3ccncc3)[nH]c2c1 | 9.2% | -2.9% | -17.5% | ? | 53.4%
OC(COCC1COc2ccccc2O1)CN1CCc2ccccc2C1 (configuration not stated) | -3.9% | -3.0% | -15.1% | 0.3% | 10µM*
O=C(COC(=O)COc1ccccc1[N+](=O)[O-])Nc1ccc2c(c1)OCO2 | -0.4% | . | -5.9% | -15.1% | 10.5%
O=C(NC1CCN(S(=O)(=O)c2ccccc2)CC1)C1CCCCC1 | 3.5% | -0.4% | ? | -1.5% | 0.4%
CN(c1ccc(OCC(=O)N2CCCCC2)cc1)S(=O)(=O)c1cccs1 | 3.1% | 3.8% | -0.2% | -20.2% | ?
CC(C)(C)C1CCN2CCCC(c3ccccc3)(C1)C2=O (configuration not stated) | 13.2% | . | 0.0% | 7.2% | -19.2%
CN(C)c1nc(NCc2ccccc2)nc(N/N=C/c2ccc3c(c2)OCO3)n1 | 1.5% | -7.7% | ? | -26.6% | 10µM*
CCOC(=O)c1scc(-c2ccc(C)cc2)c1S(=O)(=O)Nc1cccc(CC)c1 | . | . | 30.7% | . | ?
SMILES | GLP1R ag | Mito fusion yeast | HEK293 tox | BRCA1 expr act | GLP1R inv ag
COc1ccc(-c2nc3cc(C)c(Br)c(C)n3c2Cc2ccccc2)cc1OC | -1.0% | . | 1.0% | -12.6% | ?
COc1ccc(OCC(O)CNC(=O)Nc2ccccc2)cc1 (configuration not stated) | 11.6% | 2.2% | -15.0% | -4.3% | 0.0%
O=C(Nc1ccc2c(c1)OCO2)c1ccccc1SCC(=O)N1CCCC1 | 1.8% | 2.6% | -8.8% | 0.0% | 7.4%
CC(=O)Nc1ccc(C(=O)OCC(=O)NCc2ccccc2)cc1 | 2.0% | 5.3% | -18.2% | -31.5% | -18.2%
COc1ccc(CC(=O)c2ccc(OC3OC(CO)C(O)C(O)C3O)cc2O)cc1 (configuration not stated) | -0.2% | 7.4% | 3.6% | 11.2µM* | 10.3%
CCC(=O)n1nc(-c2ccc(Cl)cc2)nc1SC | -3.5% | 4.7% | -3.3% | 10µM* | 24.6%
COCCNC(=O)C(c1ccc(C)o1)N(C(=O)c1snc(C(N)=O)c1N)c1cccc(C)c1 (configuration not stated) | 0.4% | 2.3% | 7.1% | -0.7% | 0.0%
O=C(CSc1ccccn1)Nc1ccc2c(c1)OCCO2 | 7.7% | 1.5% | 0.7% | 11.2µM* | -4.8%
CC(C)NC(=O)c1ccc(-c2ccccc2C(F)(F)F)o1 | ? | 13.4% | 6.4% | 11.2µM* | 8.6%
O=C(O)c1ccc(/C=N/N2CCN(c3ccccc3)CC2)cc1 | -2.9% | 1.6% | -9.3% | 4.47µM* | 7.0%
COc1ccc(-c2cccc3c2C2CC3CCN2C(=O)OCc2ccccc2)cc1 (configuration not stated) | -1.4% | . | 1.3% | -29.7% | 22.4µM*
COc1ccc(CCNC(=O)c2ccc(NC(=O)CC3SC(N4CCCC4)=NC3=O)cc2)cc1OC (configuration not stated) | -0.4% | . | 16.3% | 1.5% | 3.7%
Cc1ccc(NC(=O)c2ccco2)c([N+](=O)[O-])c1 | 15.2% | 4.6% | 1.5% | 7.94µM* | 21.2%
Cc1ccc(-c2nc(-c3cc4cccc(OCc5ccc(F)cc5)c4oc3=O)no2)cc1 | -1.0% | . | 0.0% | 8.6% | 7.7%
COc1ccc(-c2coc3cc(OC4OC(CO)C(O)C(O)C4O)ccc3c2=O)cc1 (configuration not stated) | 6.2% | 4.9% | 5.7% | ? | 9.7%
Cc1ccc(S(=O)(=O)Nc2ccc(N=Nc3ccc(O)cc3)cc2)cc1 | 7.1% | 20µM* | -6.9% | -20.0% | ?
CSc1nc(-c2ccc(Cl)cc2)nn1S(=O)(=O)c1ccccc1 | 30.2% | 10.5% | -17.1% | ? | 8.7%

High-throughput results from PubChem.
